The values below come from ChEMBL document CHEMBL1157539, “Thousands of chemical starting points for antimalarial lead identification” (Nature, 2010).

SMILES strings stand for the structures.

For the assay, the system named is Plasmodium falciparum. The assay is described as follows: GSK_TCMDC: Inhibition of Plasmodium falciparum Dd2 in whole red blood cells, using parasite LDH activity as an index of growth. Test compounds present at 2uM. It counts as functional.
For `Br.Oc1ccc(CNCCCCCCNCCc2ccc(Cl)cc2)cc1O`, the Inhibition turned out to be 7%.

On to `CCOC(=O)c1nc(-c2ccccc2)[nH]c1-n1nc(C)cc1C`, for which the Inhibition is reported as 9%.

In the case of `O=C(NCCc1ccccc1)N(Cc1cccc(-c2ccc(CNCc3ccc4c(c3)OCO4)cc2)c1)C1CCN(Cc2ccccc2)CC1.O=C(O)C(F)(F)F`, the Inhibition came to 70%. The figure for `COc1cc(C)c(NC(=O)c2cccc3c(=O)c(C)c(-c4ccccc4)oc23)cc1OC` is 32%. Consider `CCOC(=O)CN1Cc2cc(NCc3ccc4ccc5nc(C)[nH]c(=O)c5c4c3)ccc2C1=O`, for which the Inhibition worked out at 91%. The figure for `Cc1noc(-c2cccs2)c1C(=O)NC(C)c1cccc2ccccc12` (stereo not given) is 95%. As to `O=C(NCc1ccccc1)Nc1cccc(-c2cccc(-c3nc4cc(C(F)(F)F)ccc4[nH]3)c2)c1`, the Inhibition is reported as 30%. With `O=c1c2ccccc2[nH]c2nc3ccccc3c(Nc3ccccc3)c12`, the Inhibition came out at 97%.

With `Oc1c(C(Nc2ccccn2)c2ccco2)cc(Cl)c2cccnc12` (stereo not given), the Inhibition amounted to 65%. In turn, `C#CCN(Cc1ccc2[nH]c(N)nc(=O)c2c1)c1ccc(C(=O)N[C@@H](CCC(=O)O)C(=O)O)cc1` showed an Inhibition of 96%. `CCS[C@@H]1O[C@H](COC(=O)c2ccccc2)[C@H](OC(=O)c2ccccc2)[C@H](OC(=O)c2ccccc2)[C@H]1OC(=O)c1ccccc1` registered an Inhibition of 52%. The molecule `CCCCCCN1CCC(NCc2cccc(C#N)c2)CC1.O=C(O)C(F)(F)F` gave an Inhibition of 9%.

Regarding `CCNc1cc(C)nc(Nc2ccc(C)cc2)n1`, the Inhibition turned out to be 85%. With `CC(C)(C)OC(=O)C1CCCN(Cc2ccc(-c3cccc(-c4nc5ccccc5[nH]4)c3)cc2)C1.O=C(O)C(F)(F)F` (stereo not given), the Inhibition was found to be 27%. Regarding `CCOc1ccccc1CON1C(N)=NC(N)=NC1(C)C`, the Inhibition was 1%. Molecule `CN(C)CCOc1ccc(-n2c(-c3nonc3N)nc3cncc(-c4ccc(F)cc4)c32)cc1` showed an Inhibition of 7%. The molecule `N#Cc1ccc(C(=O)NC2CCN(CCCCCNC(=O)/C=C/c3ccc(Cl)c(Cl)c3)CC2)cc1` gave an Inhibition of 1%. On to `Cc1cnccc1/C=C/c1cccc(OCCN2CCc3ccc(S(C)(=O)=O)cc3CC2)c1`, for which the Inhibition was determined as 80%. Turning to `COc1cccc(-c2cc(C(=O)NC3CCC(N4CCC(c5ccccc5C)CC4)CC3)[nH]n2)c1` (stereo not given), the Inhibition came to 58%. The molecule `COc1ccc(NC(=O)/C=C/c2ccccc2Cl)cc1OCCN1CCC(NCc2cccnc2)CC1` yielded an Inhibition of 88%. `COc1ccc2[nH]c(C)cc(=NN=Cc3ccccc3)c2c1` registered an Inhibition of 6%. The result for `CCCCN(CCCC)/C(=N/C(=N)Nc1ccc(Cl)cc1)NCCCCCCN/C(=N\C(=N)Nc1ccc(Cl)cc1)N(CCCC)CCCC` reads 72%; that for `N#Cc1ccc(N(CCOc2ccc(Cl)c(F)c2)Cc2ccccc2C(F)(F)F)cc1C(F)(F)F`, 43%.

Molecule `CC(CN(C)C)C(=O)Nc1ccc(-c2ccc(-c3nc4ccccc4[nH]3)s2)cc1` (stereo not given) came in with an Inhibition of 86%. Regarding `Cc1nn(-c2cccc(Cl)c2)c2c1C(C(=O)c1ccc3c(c1)OCO3)CC(=O)N2` (stereo not given), the Inhibition stood at 95%.

Turning to `O=C(Cn1c(CCc2cccc(F)c2F)nc(=O)c2ccccc21)N(Cc1ccc(-c2ccc(C(F)(F)F)cc2)cc1)C1CCN(C2CCSCC2)CC1.O=C(O)C(O)C(O)C(=O)O`, the Inhibition came out at 93%. `COc1cc(Nc2nccc(N3CCC(NC(=O)Nc4cccc(C(C)=O)c4)C3)n2)cc(OC)c1OC` (stereo not given) displayed an Inhibition of 34%. As to `CC(C)(CN)c1cc(-c2ccc(Cl)c(O)c2)c(-c2ccncc2)o1.Cl`, the Inhibition was determined as 97%.

In turn, `O=C(O)C(F)(F)F.O=[N+]([O-])c1cccc(CNC2CCN(Cc3ccc(C(F)(F)F)cc3)CC2)c1` registered an Inhibition of 28%. Regarding `Cl.Oc1cccc(Nc2ccnc3cc(-c4ccccn4)ccc23)c1`, the Inhibition is on record as 98%. As to `Nc1ncnc2cc(-c3cccc(NC(=O)Nc4ccccc4)c3)sc12`, the Inhibition was 33%.

`CN(c1ccc(NC(=O)Nc2cc(C(C)(C)C)on2)cc1)c1ccnc(NCCOC(=O)Nc2cc(C(C)(C)C)on2)n1.O=C(O)C(F)(F)F`: the Inhibition was 54%. The figure for `COc1cc2nc(NCCc3ccccc3)nc(NCCc3ccccc3)c2cc1OC` is 100%.

Take `COc1ccc(CNCc2ccc(-c3ccc(-c4nc5ccccc5[nH]4)cc3)cc2)cc1.O=C(O)C(F)(F)F`: the Inhibition is 89%. In turn, `CN1CCCC1CCNC(=O)[C@H](CC1CCCCC1)NC(=O)c1ccc(O)c(-c2ccc(Cl)c(Cl)c2)c1` (stereo not given in full) returned an Inhibition of 35%. For `CCN1CCCC(CNC(=O)/C(=C/C=C/c2cc3cc(Cl)c(Cl)cc3[nH]2)OC)C1` (stereo not given), the Inhibition is on record as 89%. In turn, `O=C1SC(S)=NC1=CNCCCCCCO` gave an Inhibition of 1%. In the case of `COc1ccc(N2CCN(CCCCNC(=O)c3ccc(NC(=O)c4cccc(Cl)c4)cc3)CC2)c(OC)c1`, the Inhibition is listed as 33%. `O=C(O)C(F)(F)F.O=S(=O)(NC1CCN(c2ccnc3cc(Cl)ccc23)C1)c1ccc(C(F)(F)F)cc1` (stereo not given) returned an Inhibition of 98%. Molecule `O=C(NCC1CCC(C(=O)NCc2cccc3ccccc23)CC1)c1ccc(O)c(-c2ccc(Cl)c(Cl)c2)c1` (stereo not given) had an Inhibition of 92%.

By Inhibition is commonly meant the relative decrease from the control value, in per cent. High values mean strong suppression, low ones little suppression.
